From PubChem BioAssay (EPA / NIEHS) come the findings set out here.

Each structure is given as a SMILES string. Records with an inconclusive call do not appear. The source made the active and inactive calls. The calls were made as follows: active = hit-call score of the fitted dose curve at least 0.9, where 1 is the maximum; inconclusive = response in the unintended direction; inactive = score below 0.9.

human Dopamine Transporter (DAT), SLC6A3 (gene 6531), sequence (Q01959 whole entry, looked up): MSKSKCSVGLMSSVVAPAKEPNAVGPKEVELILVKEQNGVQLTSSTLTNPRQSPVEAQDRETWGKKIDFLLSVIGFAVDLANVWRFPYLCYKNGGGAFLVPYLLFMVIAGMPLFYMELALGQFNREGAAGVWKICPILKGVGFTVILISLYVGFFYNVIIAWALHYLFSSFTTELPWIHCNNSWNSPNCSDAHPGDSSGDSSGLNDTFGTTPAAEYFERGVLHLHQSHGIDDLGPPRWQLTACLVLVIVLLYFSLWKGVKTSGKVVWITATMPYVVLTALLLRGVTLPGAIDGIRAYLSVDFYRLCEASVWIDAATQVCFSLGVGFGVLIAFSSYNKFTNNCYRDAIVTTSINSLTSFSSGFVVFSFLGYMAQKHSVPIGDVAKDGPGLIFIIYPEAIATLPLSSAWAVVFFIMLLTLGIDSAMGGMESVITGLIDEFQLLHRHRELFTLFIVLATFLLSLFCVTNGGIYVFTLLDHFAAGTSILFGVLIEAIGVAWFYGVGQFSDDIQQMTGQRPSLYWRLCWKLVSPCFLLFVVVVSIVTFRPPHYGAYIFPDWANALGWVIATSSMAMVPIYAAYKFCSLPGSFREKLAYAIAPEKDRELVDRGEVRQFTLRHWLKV
human Adenosine Transporter (Adot), SLC29A1 (gene 2030), sequence (Q99808 whole entry, looked up): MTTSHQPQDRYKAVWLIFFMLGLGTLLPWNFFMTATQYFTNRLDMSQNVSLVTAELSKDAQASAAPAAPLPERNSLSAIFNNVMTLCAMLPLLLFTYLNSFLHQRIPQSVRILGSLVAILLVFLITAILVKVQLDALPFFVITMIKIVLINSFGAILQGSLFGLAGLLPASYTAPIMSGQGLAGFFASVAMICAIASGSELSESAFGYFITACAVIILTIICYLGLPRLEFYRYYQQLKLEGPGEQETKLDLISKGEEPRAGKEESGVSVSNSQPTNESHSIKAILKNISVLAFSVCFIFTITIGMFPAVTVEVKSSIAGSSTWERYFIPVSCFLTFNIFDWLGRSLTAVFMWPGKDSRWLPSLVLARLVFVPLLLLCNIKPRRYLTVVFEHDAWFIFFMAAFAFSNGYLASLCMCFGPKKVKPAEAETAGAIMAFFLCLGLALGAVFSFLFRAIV
Peroxisome proliferator-activated receptor gamma (Homo sapiens), sequence (P37231 whole entry, looked up): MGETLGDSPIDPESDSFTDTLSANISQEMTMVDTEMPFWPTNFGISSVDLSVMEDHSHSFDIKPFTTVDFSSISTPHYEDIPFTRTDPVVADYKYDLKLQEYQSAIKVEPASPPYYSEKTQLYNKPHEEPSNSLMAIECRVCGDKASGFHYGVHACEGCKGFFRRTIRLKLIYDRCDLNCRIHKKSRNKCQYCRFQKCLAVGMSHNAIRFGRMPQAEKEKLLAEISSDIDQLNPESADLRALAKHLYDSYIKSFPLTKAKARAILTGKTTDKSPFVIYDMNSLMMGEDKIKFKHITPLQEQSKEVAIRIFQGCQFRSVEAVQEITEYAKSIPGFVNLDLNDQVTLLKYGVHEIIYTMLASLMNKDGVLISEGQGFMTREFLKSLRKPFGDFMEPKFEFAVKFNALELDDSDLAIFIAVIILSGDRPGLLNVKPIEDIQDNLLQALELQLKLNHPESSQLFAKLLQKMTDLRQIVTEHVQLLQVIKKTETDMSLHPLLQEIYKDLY

In the first test the target is human Adenosine Transporter (Adot), SLC29A1 (gene 2030) (UniProt Q99808). In words: NVS_TR_hAdoT: NovaScreen (NVS) Transporter Assay for human Adenosine Transporter (Adot) (AID 2283368). A digest of the protocol:
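Binding displacement on U937 extracted protein, read 1 h post-dose by filtration and scintillation counting. Primary duplicate test at 25 uM, then singleton concentration series with 50 uM top; DMSO baseline.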
By AC50 is commonly meant the concentration giving half of the maximal activity seen. `Cc1oc2c(NC(=O)c3c(Cl)cccc3Cl)cccc2c1C(C)(C)O`: the concentration at half-maximal activity (AC50) was 25 µM (active). Still for that read-out and setting: as for `O=c1[nH]sc2ccccc12`, the figure is 17.2 µM (active). Still for that read-out and setting: under `Cc1occc1C(=O)Nc1ccc(C(=O)N2CCC(F)(F)/C(=C\C(=O)N3CCC(N4CCCCC4)CC3)c3ccccc32)cc1` stands 8.75 µM (active); under `O=C1c2ccccc2C(=O)N1CCc1noc(-c2ccc(CN3CCCCCC3)s2)n1`, 21.1 µM (active). With `CCCCCCCCCCCC[N+](C)(C)C`, the result was inactive. On to `Cc1ccc2oc(CN(Cc3ccccc3)C(=O)Nc3c(F)cc(F)cc3F)c(-c3ccc(Cl)cc3)c2c1`, for which the half-maximal activity concentration (AC50) was 1.1 µM (active).

The next test concerns guinea pig Dopamine Transporter (DAT), gene 100714898. Nature of the test: NVS_TR_gDAT: NovaScreen (NVS) Transporter Assay for guinea pig Dopamine Transporter (DAT) (AID 2283369).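 Also: active compounds lower bound radioligand signal relative to DMSO.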 A digest of the protocol: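 Cell-free striatal membrane prep (guinea pig), 2 h exposure, filtration + scintillation readout of radioligand binding. Single-point 25 uM duplicate; actives rerun singleton, top conc 50 uM.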
Consider `c1ccc(C[n+]2cccc3ccccc32)cc1`, for which the concentration at half-maximal activity (AC50) is 10.1 µM (active). Take `CCCOC(=O)c1cc(O)c(O)c(O)c1`: the AC50 is 25 µM (active).

Consider `O=c1[nH]sc2ccccc12`, for which the concentration at half-maximal activity (AC50) was 40.5 µM (active).

Turning to `COc1cccc([C@H](O)C2CCN(CCc3ccc(F)cc3)CC2)c1OC`, the concentration at half-maximal activity (AC50) was 19.9 µM (active). Same read-out and setting: under `Cc1occc1C(=O)Nc1ccc(C(=O)N2CCC(F)(F)/C(=C\C(=O)N3CCC(N4CCCCC4)CC3)c3ccccc32)cc1` stands 7.8 µM (active); under `O=C1c2ccccc2C(=O)N1CCc1noc(-c2ccc(CN3CCCCCC3)s2)n1`, 13.9 µM (active). For the molecule `CCCCCCCCCCCC[N+](C)(C)C`, the AC50 is 25 µM (active). For `Cc1ccc2oc(CN(Cc3ccccc3)C(=O)Nc3c(F)cc(F)cc3F)c(-c3ccc(Cl)cc3)c2c1`, the result was inactive.

For `CCCCCc1ccc(N)cc1`, the AC50 is 25 µM (active).

A further test has as its target Peroxisome proliferator-activated receptor gamma (Homo sapiens) (UniProt P37231). In words: NVS_NR_hPPARg: NovaScreen (NVS) Nuclear Receptor Binding Assay for human Peroxisome Proliferator-activated Receptor gamma (PPARg) (AID 2283370). A digest of the protocol: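 FP read-out, 2 h post-dose, cell-free extracted receptor protein. Signal loss vs DMSO negative control = binding activity. Single-conc duplicate HTS at 25 uM; concentration-response follow-up for actives.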
As for `CCCCCCCC[Si](OCC)(OCC)OCC`, the result was inactive.

Turning to `O=C1O[C@H]([C@@H](O)CO)C(O)=C1O`, the result was inactive. On the same count and under the same terms, under `CCCOC(=O)c1cc(O)c(O)c(O)c1` stands “inactive”; under `CC1=CC(=O)/C(=C(/C)O)C(=O)O1`, “inactive”. Same read-out and setting: as for `Cc1oc2c(NC(=O)c3c(Cl)cccc3Cl)cccc2c1C(C)(C)O`, the entry is “inactive”. `O=C(O)Cn1c(=O)n(Cc2ccc(Br)cc2F)c(=O)c2ccc(Cl)cc21`: the AC50 is 42.4 µM (active). Still for that read-out and setting: as for `CC(C)(C)c1csc(-c2cc3cc(OCc4ccccc4CC(=O)O)ccc3o2)n1`, the figure is 0.00229 µM (active). `CC[C@H](NC(=O)c1cc(F)ccc1NS(=O)(=O)c1cccc2cccnc12)c1ccccc1`: the outcome was inactive. Still for that read-out and setting: as for `O=CCCCC=O`, the entry is “inactive”; as for `CC1(C)NC(=O)N(c2ccc([N+](=O)[O-])c(C(F)(F)F)c2)C1=O`, “inactive”; as for `c1ccc2n[nH]nc2c1`, “inactive”. Still for that read-out and setting: as for `CCCCCCCCCCCC[N+](C)(C)C`, the entry is “inactive”. For `CCCCCc1ccc(N)cc1`, the molecule was classed as inactive. Same read-out and setting: as for `c1ccc2ccccc2c1`, the entry is “inactive”.

A further test concerns the target human Dopamine Transporter (DAT), SLC6A3 (gene 6531) (UniProt Q01959). Nature of the test: NVS_TR_hDAT: NovaScreen (NVS) Transporter Assay for human Dopamine Transporter (DAT) (AID 2283374).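 Also: activity means loss of bound radioligand signal relative to DMSO.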 In outline:
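Duplicate single-point screening at 25 uM preceded concentration-series follow-up of actives. Binding was measured by competitive displacement of a radioligand from DAT protein, filter-counted by scintillation 1 h after dosing. Decrease relative to DMSO taken as activity.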
Consider `CCCCCCCCCC(=O)O`, for which the result was inactive. As to `c1ccc(C[n+]2cccc3ccccc32)cc1`, the concentration at half-maximal activity (AC50) was 9.52 µM (active). The same measure, in the same setting: under `Clc1cc(Cl)c2c(c1)N=C1CCCCCN1C2` stands 4.92 µM (active).

For `CC(=O)N1CCN(c2ccc(OC[C@H]3CO[C@](Cn4ccnc4)(c4ccc(Cl)cc4Cl)O3)cc2)CC1`, the concentration at half-maximal activity (AC50) was 11.2 µM (active). On the same count and under the same terms, as for `CCCOC(=O)c1cc(O)c(O)c(O)c1`, the figure is 10.8 µM (active); as for `O=c1[nH]sc2ccccc12`, 21.4 µM (active); as for `O=C=NCCCCCCN=C=O`, 16.3 µM (active). In the case of `CCCCCCCCCCCC[N+](C)(C)C`, the half-maximal activity concentration (AC50) is 10.5 µM (active).

For `CCCCCc1ccc(N)cc1`, the AC50 is 8.47 µM (active).
